High-throughput results: PubChem BioAssay, several laboratories
NR1D1 modulator: modulators of human Rev-erb alpha DNA binding | Rev-erbα–FITC-DNA binding, fluorescence polarization, 90 min | AID 1259318 | activity, % at 10 µM | hit rate 0.79% among 370,000 | P20393;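 active means activity above about 14%, limit read from the data; passing the limit was not always enough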;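 further: 0% = DMSO wells with 35 nM protein and 100% = DMSO wells with 750 nM protein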
PG9 binder: binds the HIV-1 gp120 antibody PG9; hit rate 0.43% among 360,000; inhibition, % at 6.7 µM; TR-FRET gp120-PG9 antibody binding; in the data active means inhibition above about 8.5%
ABCB6 inh MLPCN: blocks the human ABCB6 transporter; Q9NP58; K562-ABCB6 porphyrin accumulation, flow cytometry, 1 h; hits give low values; fluorescence ratio to DMSO, % at 10 µM; hit rate 0.19% among 360,000;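 active means fluorescence ratio to DMSO below 75%, the collection mean minus 3 SD; inconclusive means too few cells collected in the well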;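 further: signal is porphyrin accumulated inside mitochondria; 100% equals median channel fluorescence of DMSO control wells; lower ratio means ABCB6 inhibition with less porphyrin fluorescence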
Target sequence (Q9NP58 whole entry, looked up): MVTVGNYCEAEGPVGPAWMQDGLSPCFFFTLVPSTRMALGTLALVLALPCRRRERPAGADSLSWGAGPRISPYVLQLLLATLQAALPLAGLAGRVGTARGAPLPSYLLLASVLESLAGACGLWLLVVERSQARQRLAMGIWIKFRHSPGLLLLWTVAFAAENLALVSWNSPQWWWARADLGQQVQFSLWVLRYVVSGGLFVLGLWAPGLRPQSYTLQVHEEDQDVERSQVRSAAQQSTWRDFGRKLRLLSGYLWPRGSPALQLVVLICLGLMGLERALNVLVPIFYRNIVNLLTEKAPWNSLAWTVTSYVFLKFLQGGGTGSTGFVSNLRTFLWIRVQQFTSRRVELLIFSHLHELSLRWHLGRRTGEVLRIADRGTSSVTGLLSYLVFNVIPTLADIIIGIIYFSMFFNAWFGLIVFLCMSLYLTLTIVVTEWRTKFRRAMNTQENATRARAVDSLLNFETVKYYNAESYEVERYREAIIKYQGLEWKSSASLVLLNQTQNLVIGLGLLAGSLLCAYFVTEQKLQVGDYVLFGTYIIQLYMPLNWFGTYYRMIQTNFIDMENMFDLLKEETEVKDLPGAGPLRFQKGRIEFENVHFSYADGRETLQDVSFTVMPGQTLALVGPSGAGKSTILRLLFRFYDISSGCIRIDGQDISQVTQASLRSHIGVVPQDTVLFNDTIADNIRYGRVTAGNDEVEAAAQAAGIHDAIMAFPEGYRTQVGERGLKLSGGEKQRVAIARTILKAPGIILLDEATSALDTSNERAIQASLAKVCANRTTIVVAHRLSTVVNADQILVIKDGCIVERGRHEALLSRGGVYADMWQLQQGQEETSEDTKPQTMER
VLA-4 inh: inhibition in a human VLA-4 binding assay; P13612; VLA-4 expressing cells, ligand binding flow cytometry; inhibition, % (about 7 µM as worked out from the volumes in the protocol); hit rate 0.2% among 330,000; AID 2557; in the data active means inhibition above about 50%
Granule exo inh: lytic granule exocytosis inhibition. TALL-104 LAMP-1 surface exposure, flow cytometry; cells stimulated with thapsigargin and PMA. inhibition, % at 10 µM. hit rate 0.66% among 360,000. AID 651702;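 active means inhibition above about 55%, limit read from the data; inconclusive means no clear call, values can overlap the other calls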
PG9 bind confirm: PG9 antibody binding, confirmed. inhibition, % at 6.7 µM. TR-FRET PG9 antibody binding, biochemical. shares compounds with PG9 binder. hit rate 90% among 1,500; in the data active means inhibition above about 9%
PGV04 Ab binding: PGV04 control antibody binding, counter-screen; hit rate 95% among 1,500; TR-FRET PGV04 antibody-gp120 binding, biochemical; shares compounds with PG9 binder; inhibition, % at 6.7 µM; in the data active means inhibition above about 9.5%
PG9 binder DR: small molecules binding HIV-1 gp120 antibody PG9 | AID 651848 | TR-FRET PG9 antibody-gp120 binding inhibition | 95 tested, under 10 active | shares compounds with PG9 binder | IC50, µM; in the data active means IC50 below about 10 µM
PGV04 binding DR: PGV04 binding, dose response counter-screen; IC50, µM; hit rate 20% among 95; TR-FRET binding to control antibody PGV04; AID 651937; shares compounds with PG9 binder
PG126 binding DR: counter-screen for PG9 binders: binding to control antibody PG126 | IC50, µM | TR-FRET binding to antibody PG126, counterscreen | hit rate 20% among 95 | shares compounds with PG9 binder
An asterisk follows results filed as active; i = inactive; ? = inconclusive; nt = not tested or not shown. In the library only some 2% were active in any assay of this set; here they are far more common. Unless noted, no stated cut-off is given here; in the data, active means IC50 below about 9 µM; inactive means the rest.

SMILES	NR1D1 modulator	PG9 binder	ABCB6 inh MLPCN	VLA-4 inh	Granule exo inh	PG9 bind confirm	PGV04 Ab binding	others
Cc1cccc2cc(C#N)c(SCC(=O)NNC(=O)Cc3ccccc3)nc12	13	17*	100	-1	-2	35*	28*
CCCCn1c(NC(=O)c2ccc(Br)o2)c(S(=O)(=O)c2ccccc2)c2nc3ccccc3nc21	-9	14*	106	nt	6	18*	24*
C=CCNC(=O)CN(C(=O)Cc1ccc(Cl)cc1)c1cccc(Br)c1	1	nt	nt	nt	nt	nt	nt
O=C(O)CCC(=O)N1CCN(c2nc(-c3ccccc3Cl)c3cc(Br)ccc3n2)CC1	-2	11*	94	9	0	16*	23*
COc1ccc2nc(C)cc(SCC(=O)Nc3c(C)cccc3C)c2c1	3	10*	91	13	-14	27*	33*
COC(=O)C1CN(Cc2ccc(Cl)cc2)CCS(=O)(=O)N1Cc1cn(Cc2ccc(F)cc2)nn1 (stereo not drawn)	4	nt	nt	nt	nt	nt	nt
Cc1ccc(-n2c(C)c([N+](=O)[O-])c3ccc(O)c(CN(C)C)c32)cc1	0	-3	92	24	-1	nt	nt
Cc1cc(O)ccc1C1(c2ccc(O)cc2C)OC(=O)c2ccccc21	5	0	110	12	6	nt	nt
CCCCOc1ccc(C2C(C(=O)c3ccc(C)o3)=C(O)C(=O)N2CC2CCCO2)cc1 (stereo not drawn)	3	26*	104	0	-1	25*	30*
CC(C)OCCCNC(=O)c1cc(-c2cccs2)nc2ccccc12	-7	1	98	3	-3	nt	nt
O=C1C(=O)N(CCCn2ccnc2)C(c2ccc(Br)cc2)/C1=C(\O)c1ccc2c(c1)OCCO2 (stereo not drawn)	10	14*	100	17	-20	13*	15*
CCN(CC)C(=O)CC[C@@H]1CC[C@]2(CCCN(C(=O)C3CCCCC3)C2)O1	6	nt	nt	nt	nt	nt	nt
O=C(O)c1cnn(-c2nc(-c3ccc(Br)cc3)cs2)c1C(F)(F)F	3	9.6*	101	1	11	13*	23*
COc1ccc(S[C@]2(C(=O)N3CCN(c4ncccn4)CC3)CC(=O)N(c3ccc(Cl)cc3)[C@@H]2c2ccc(OC)cc2)cc1	1	nt	nt	nt	nt	nt	nt
Nc1ccn([C@@H]2O[C@H](C(=O)NCC(=O)N3CCOCC3)[C@@H](O)[C@H]2O)c(=O)n1	-6	-2	nt	nt	nt	nt	nt
COc1cccc(OCCSc2nc3ccccc3c(=O)[nH]2)c1	21	24*	101	4	0	23*	31*
FC(F)(F)c1ccc(Cn2ccc3ccc(-c4ccc5ccn(Cc6ccccc6)c5c4)cc32)cc1	4	nt	nt	nt	nt	nt	nt
Cc1ccc(NC(=O)CNC(=O)c2sc3ccccc3c2Cl)nc1	14	15*	99	12	-5	13*	28*
CCC(=O)c1ccc(OCC(=O)c2ccc3c(c2)NC(=O)CO3)cc1	15	16*	94	13	-1	38*	38*	PG9 binder DR=>67;PGV04 binding DR=i;PG126 binding DR=i
COc1cccc(C2/C(=C(/O)c3ccc4c(c3)OCO4)C(=O)C(=O)N2CCN2CCOCC2)c1 (stereo not drawn)	-1	21*	92	10	2	31*	37*
CCC(COC(=O)Nc1cccc(C)c1C)NC(=O)OCC(C)C (stereo not drawn)	-1	-1	100	5	5	nt	nt
COC(=O)C[C@@H]1CC[C@@H]2[C@@H](COc3ccc(NC(=O)c4ccc(F)cc4)cc3C(=O)N2C)O1	1	nt	nt	nt	nt	nt	nt
Clc1ccc(CN2CCN(N=Cc3cccc(OCc4ccccc4)c3)CC2)cc1	5	nt	nt	nt	nt	nt	nt
Cn1ncc(Cl)c1C(=O)Nc1sc2c(c1C(N)=O)CCC2	10	8.7*	106	24	-3	12*	29*
Cc1cc(C)c(OCC(=O)Nc2ccc3c(c2)OCO3)cc1C	7	18*	88	-9	-1	20*	24*
SMILES	NR1D1 modulator	PG9 binder	ABCB6 inh MLPCN	VLA-4 inh	Granule exo inh	PG9 bind confirm	PGV04 Ab binding	others
CN(C)c1ccc(-c2nnc(-c3ccc(S(=O)(=O)C(F)F)cc3)o2)cc1	5	11*	99	-8	-1	17*	20*
O=C(c1ccccc1)c1cc2cc(Cl)ccc2[nH]1	3	-2	96	9	-2	nt	nt
Nc1c(C(=O)NCc2ccccc2)sc2nc(N3CCOCC3)c3c(c12)CCCC3	7	10*	98	-6	6	8.6*	16*
CCC[C@H]1[C@@H](NC(=O)c2cccc(Cl)c2)CC[C@@]23CCCN2C(=O)CCC[C@@H]13	1	nt	nt	nt	nt	nt	nt
COc1ccc(-c2nc3ccc(C)cn3c2Cc2cccc(F)c2)cc1OC	5	-1	104	nt	6	nt	nt
CC(=O)Nc1cccc(-c2nc3ccccc3o2)c1	-1	0	93	5	-2	nt	nt
CC(C)Oc1ccc(C2C(C(=O)c3ccco3)=C(O)C(=O)N2Cc2cccnc2)cc1 (stereo not drawn)	5	9.3*	99	10	0	15*	19*
O=C(CCc1nc2sc3c(c2c(=O)[nH]1)CCCC3)Nc1ccccc1Cl	4	17*	100	15	0	19*	34*
Cc1cccc2cc(COC(=O)c3ccccc3)c(=O)[nH]c12	18	23*	109	-6	-1	22*	38*
Cc1cccc(Cn2cc(CN3CC(N4CCN(CCOC(=O)c5cc6ccccc6o5)CC4)CS3(=O)=O)nn2)c1 (stereo not drawn)	1	nt	nt	nt	nt	nt	nt
Cc1csc2c(=O)sc(NC(=O)c3ccco3)nc12	-4	37*	97	6	4	49*	78*
O=C(C1=C(O)C(=O)N(Cc2cccnc2)C1c1cccc(Oc2ccccc2)c1)c1ccco1 (stereo not drawn)	-6	13*	98	0	-5	19*	28*
O=C(c1ccc(Br)cc1)N1CCN(Cc2ccccc2)CC1	0	0	96	3	6	nt	nt
COC(=O)c1cc(-c2cccc([N+](=O)[O-])c2)c2c(=O)n(C)c(=O)n(C)c2n1	-3	-2	98	3	5	nt	nt
COC(=O)c1cc2c(c3c4ccccc4n(S(=O)(=O)c4cccc(C)c4)c13)C(=O)N(C)C2	-5	0	nt	nt	nt	nt	nt
CC1CCCC(NC(=O)COC(=O)c2ccc3ccccc3n2)C1C (stereo not drawn)	-5	15*	100	8	43	24*	32*
